# Screening results as filed in PubChem.
# Shiga inhibitor: inhibitors of Shiga toxin in Vero cells; inhibition, % at 38.7 µM; Vero cells, Shiga toxin protein synthesis inhibition reporter; hit rate 9.2% among 290,000; in the data active = inhibition mostly above about 28%, no sharp cut-off; inactive = mostly below about 43%; note: 0% is about no effect
# CHX counter: counter-screen hit for Shiga toxin inhibitors, cycloheximide; max response, %; AID 2314; cell reporter, cycloheximide protein synthesis inhibition counterscreen; hit rate 12% among 300,000; in the data active = max response mostly above about 13%, no sharp cut-off; inactive = mostly below about 14%; note: read at 38.3 µM for the half of the compounds with a filed dose; 0% is about no effect
# LASV entry inh: inhibitors of Lassa virus binding or cell entry; Lassa virus pseudotype entry inhibition, cell reporter; Potency, µM (titrated, usually from 37.9 µM), inactives show top-dose activity change, negative = inhibition, hits mostly inhibitors; hit rate 1.2% among 300,000; calls by dose curve; tested in HEK293 cells; note: potency is the fitted concentration of half-maximal effect; % is set by controls: 0 for no effect and ±100 for the full control effect; nearly all actives have a fitted effect of over 50% in size
# Vaccinia Venus: inhibitors of vaccinia virus (Venus reporter); Vaccinia virus Venus reporter expression, fluorescence; Potency, µM (doses to about 36.5 µM), for the others: at the highest dose activity change, negative = inhibition, most hits filed as inhibitors; hit rate 0.46% among 330,000; calls by dose curve; tested in A549 cells; note: potency is the fitted concentration of half-maximal effect; % is set by controls: 0 for no effect and ±100 for the full control effect; nearly all actives have a fitted effect of over 30% in size
# MARV entry inh: inhibitors of Marburg virus binding or cell entry | Marburg virus pseudotyped entry inhibition, cell reporter | Potency, µM (highest dose often 37.8 µM), for inactives: top-dose activity change, negative = inhibition, actives largely listed as inhibitors | hit rate 1.8% among 300,000 | AID 540276; calls by dose curve; tested in HEK293 cells; note: potency is the fitted concentration of half-maximal effect; % is set by controls: 0 for no effect and ±100 for the full control effect
# VACV mCherry inh: inhibitors of vaccinia virus infection (mCherry reporter signal) | AID 720579 | Vaccinia virus mCherry reporter infection, fluorescence | Potency, µM (highest dose often 36.5 µM), without a hit: top-dose activity change, negative = inhibition, actives largely listed as inhibitors | hit rate 0.63% among 310,000; calls by dose curve; tested in A549 cells; note: potency is the fitted concentration of half-maximal effect; % is set by controls: 0 for no effect and ±100 for the full control effect; nearly all actives have a fitted effect of over 35% in size
# An asterisk follows results filed as active; i = inactive; ? = inconclusive; / = not tested or not shown; [ ] = another dose, or the depositor's remark. Many of the other results were omitted from the sample, so hits are more common in it than they were.
SMILES,Shiga inhibitor,CHX counter,LASV entry inh,Vaccinia Venus,MARV entry inh,VACV mCherry inh
O=C(c1cn(C2CCCN(Cc3cccc(Oc4ccccc4)c3)C2)nn1)N1CCCC1 (configuration not stated),/,/,/,-17.0%,/,-4.5%
COc1ccc(C2/C=C\CN(C(=O)C3CCCCC3)C(Cc3ccccc3)C(=O)N2Cc2ccc(F)cc2)cc1 (configuration not stated),16.4,22.6,/,/,/,/
O=C(CSc1ccc(-c2ccc(F)cc2)nn1)NCc1ccco1,14.3,-3.9,1.0%,/,?,/
O=C(Nc1ccc2ccccc2c1)c1onc2c1CCCC2,63.7*,28.3*,5.62µM*,?,-25.1%,-18.5%
CCCCc1cc2c(cc1NC(=O)CN1CCCCC1)OCCO2,17.8,2.7,-1.5%,-15.0%,?,-9.7%
O=C(Oc1ccc2ccccc2c1)c1ccccc1,94.2,22.5*,11.2%,-18.3%,27.8%,-18.2%
CN1CCN(Cc2nc3ccccc3c(=O)n2Cc2nc(-c3ccc([N+](=O)[O-])cc3)cs2)CC1,-36.4,-8.8,?,10µM*,?,10µM*
Cc1nc2cc3ccccc3cc2n1C,48.4*,19.1*,9.6%,-15.1%,?,i
O=C(C1CCCN(S(=O)(=O)c2cccc3nsnc23)C1)N1CCN(c2ccccc2Cl)CC1 (configuration not stated),/,/,?,-15.9%,3.98µM*,-27.9%
CNc1nc(Nc2ccc(Br)cc2)nc(N)c1[N+](=O)[O-],50.9*,23.7*,15.6%,-12.9%,?,-12.7%
Fc1ccccc1Nc1nc(-c2ccncc2)nc2ccccc12,-10.5,-1.6,?,-23.0%,?,-7.1%
COc1ccc(NC(=O)c2cnn(-c3ccccc3)c2C)c(OC)c1,4.4,4.6,0.0%[46.1 µM],-2.0%,?,12.9%
Nc1[nH]ncc1N=Nc1ccc(Cl)cc1,98.2*,55.2*,21.4%,/,4.2%,/
O=C(CCS(=O)(=O)c1ccc(Br)cc1)NC1CCCC1,-11.4,-5.4,-5.0%,/,1.1%,/
OCc1cn(-c2ccccc2)nc1-c1ccc(Br)cc1,33.3*,31.9*,/,/,/,/
O=C(COC(=O)c1ccccc1OCc1cccc(Br)c1)Nc1ccc(Br)cc1,/,/,/,-16.8%,/,-6.8%
Cc1ccc(C(=O)NC2CCN(CC(=O)Nc3cccc([N+](=O)[O-])c3)CC2)cc1,-4.4,-2.7,-9.8%,-3.4%,0.794µM*,-0.6%
Cc1ccc(C(=O)OCC(=O)N2CCCC2)cc1,46.9*,42.9*,-2.6%[46.1 µM],-6.8%,?,-8.5%
O=C(N[C@H]1CCCCNC1=O)c1cc(COc2ccc(F)cc2F)on1,9.5,19.4*,/,/,/,/
COc1ccc(C(=O)Cn2ccsc2=NC(C)=O)cc1,-5.0,7.4,12.4%,-11.3%,?,-14.5%
Oc1ccc(N=Nc2ccc3c(c2)OCCO3)c2cccnc12,135.1*,44.0*,?,?,?,?
COc1ccc(OCc2cc(C(=O)N3CCN(C4CCCC4)CC3)no2)c(Cl)c1,76.7*,42.0*,12.7%,-16.3%,5.8%,?
COc1ccccc1NC(=O)NCc1ccc2c(c1)OCO2,-1.3,11.5*,/,/,-1.0%,/
Cn1c(CNC(=O)c2ccccc2F)cc2ccccc21,-1.5,15.6*,/,/,/,/
COc1ccc(CCNC(=O)C2=C(C)C(=O)OC23CCCCC3)c(OC)c1OC,/,/,13.7%[46.1 µM],-5.7%,-6.8%[46.1 µM],0.4%
SMILES,Shiga inhibitor,CHX counter,LASV entry inh,Vaccinia Venus,MARV entry inh,VACV mCherry inh
COC(=O)COc1ccc(/C=N/NC(=O)c2ccc(N(Cc3ccccc3)S(C)(=O)=O)cc2)cc1,-8.4,-1.9,3.5%,-12.0%,?,i
CC(=O)c1ccc(F)c(-c2cc(C)cc3c2OC(CNC(=O)C[C@@H]2C[C@@H](C)NC(=S)N2)C3)c1 (some centres not stated),/,/,/,-5.6%,/,-18.5%
CC(C)NC(=O)NC(=O)COC(=O)c1ccc(F)cc1F,-4.1,-1.3,-3.7%,1.8%,16.5%,-4.1%
CC(=O)c1cccc(Nc2nc(-c3sc(N)nc3C)cs2)c1,41.7,20.2*,?,-9.7%,11.1%,-10.7%
COc1cccc(C(=O)Nc2ccc3c(c2)C(=O)NC3=O)c1,25.5,2.2,/,-13.9%,/,-25.5%
O=[N+]([O-])c1nn(-c2ccc(Cl)cc2)n(O)c1=NCc1ccncc1,36.5,17.0,/,/,/,/
CC1CCCCC12NC(=O)N(CC(=O)Nc1ccc3c(c1)OCO3)C2=O (configuration not stated),/,/,/,-9.7%,/,i
N#Cc1ccc(-n2nccc2-c2cnc3n(c2=O)CCS3)cc1,2.1,25.6*,0.5%,-1.6%,16.4%[46.1 µM],1.1%
CCC(=O)c1ccc(OCC(=O)O)cc1,35.1,-2.6,-13.5%,1.4%,-3.2%,i
O=C(Nc1ccc2nc(-c3ccc(Br)o3)[nH]c2c1)c1ccco1,74.0*,23.5*,?,-39.3%,?,/
Cc1ccc(C(=O)CC(=O)c2ccc(C)cc2O)cc1,86.9*,39.2*,3.4%,-17.1%,?,i
O=C(Nc1cccc(Cl)c1)c1c(NC(=O)C(F)(F)F)sc2c1CCCC2,/,/,?,?,/,12.6µM*
CN1CCN(C2=C(Cl)C(=O)N(c3cccc(Cl)c3)C2=O)CC1,6.2,9.4,0.0%,/,?,/
O=C(c1ccc2c(c1)N(Cc1ccc(Cl)cc1)C(=O)c1ccccc1S2=O)N1CCN(c2ccccc2F)CC1 (configuration not stated),/,/,?,-28.7%,16.0%[46.1 µM],?
c1ccc(-c2csc(Nc3ccccn3)n2)cc1,81.6*,59.9*,?,-11.8%,?,?
CC1(C)Cc2ccccc2C(CSc2ccccc2C(=O)O)=N1,5.3,1.9,-2.6%,-13.7%,-25.9%[46.1 µM],-12.1%
Cc1cc(C)c2c(N)c3ccccc3nc2n1,72.5,2.6,-19.7%,/,?,/
CCOC(=O)c1sc(=NC(=O)c2c(F)cccc2F)n(C)c1C,81.0*,39.4*,/,/,/,/
COc1ccc(C(=O)Nc2cccnc2Sc2ccc(Cl)cc2)cc1,46.7*,27.2*,?,-4.3%,1.7%,-11.2%
Cc1cccc(C)c1OCC(=O)N/N=C/c1cccnc1,-7.0,-3.3,-31.7%,-15.3%,1.4%[46.1 µM],-23.8%
COc1cccc(-c2nnc(SCc3ccccn3)n2C)c1,74.8,16.6*,?,-3.3%,24.4%[46.1 µM],-8.9%
O=C(Oc1ccc(/C=N/Nc2ccccc2)cc1)c1ccccc1,75.1*,21.7*,-8.9%,-16.6%,34.0%,i
CCOC(=O)Cn1nnc2c(sc3nc4c(c(-c5ccc(Cl)cc5)c32)CCC4)c1=O,-2.7,-1.8,?,-4.3%,?,/
COc1cc(C=NNc2ncnc3c2cnn3Cc2ccccc2)ccc1O,/,/,7.91µM*,/,/,/
Cc1nc(Cl)cc(N/N=C/c2ccc(O)cc2O)n1,27.9*,44.2*,?,-24.5%,?,?
CN1CCN(c2nc(NCc3ccco3)nc(N)c2[N+](=O)[O-])CC1,5.7,-2.3,9.6%,-5.2%[7.34 µM],1.0%[46.1 µM],-6.4%[7.34 µM]
